Most compounds without a hit are left out; they make up all but 1.8% or so of the library.
RN4220 kill: S. aureus RN4220 growth inhibition | OD600, 16 h | inhibition, % (concentration not given with the values) | hit rate 0.33% among 330,000 | AID 1259311; in the data active = inhibition above about 85%;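 also: plate controls were untreated cells for no effect and reference antibiotic for full effect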
ugtP null kill: kills S. aureus RN4220 lacking UgtP; growth inhibition, % (no concentration beside the values); hit rate 0.54% among 330,000; S. aureus RN4220 ugtP deletion, OD600 growth, 16 h; in the data active = growth inhibition above about 68%;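 also: plate controls were untreated wells for no effect and antibiotic for full effect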
SSB-PriA inh: blocks PriA binding to SSB C-terminal tail | inhibition, % at 33 µM | AlphaScreen SSBct-PriA binding, biotinylated peptide | hit rate 0.6% among 430,000; in the data active = inhibition mostly above about 37%, no sharp cut-off; inactive = mostly below about 20%;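 also: plate controls were negative control peptide for no effect and reference peptide for full effect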
DUSP3 inh: blocks human VHR1 dual specificity phosphatase | recombinant VHR phosphatase, pNPP absorbance | inhibition, % at 13.3 µM | hit rate 0.52% among 290,000; in the data active = inhibition above about 50%
Target sequence (P51452 whole entry, looked up): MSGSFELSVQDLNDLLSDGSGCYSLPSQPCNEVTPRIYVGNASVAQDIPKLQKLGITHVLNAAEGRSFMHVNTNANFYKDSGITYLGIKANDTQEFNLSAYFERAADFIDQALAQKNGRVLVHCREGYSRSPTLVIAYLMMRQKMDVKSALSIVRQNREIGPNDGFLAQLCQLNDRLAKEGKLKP
PfHsp40 rescue: restores yeast growth despite PfHsp40 toxicity. S. cerevisiae expressing PfHsp40, growth rescue, ATP luminescence. growth rescue, % at 12.5 µM. hit rate 0.68% among 340,000; in the data active = growth rescue above about 28%, passing the limit was not always enough;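 also: yeast W303a lacking pdr1 and pdr3 grown in galactose medium; growth measured after three days at 30 °C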
Mtb hypoxia inh: Mtb hypoxia fluorescent reporter inhibition; M. tuberculosis hypoxia-regulated fluorescent reporter, fluorescence; fluorescence inhibition, % (no concentration beside the values); hit rate 0.1% among 300,000; AID 1159583; in the data active = fluorescence inhibition mostly above about 23%, no sharp cut-off; inactive = mostly below about 17%
* marks the source's active call; other numbers are inactive results.

For Cc1ccc(-c2c(C(=O)O)c(C(=O)O)c3n2CSC3)cc1 the results were RN4220 kill -7, ugtP null kill 7, SSB-PriA inh 73*, PfHsp40 rescue 0 and Mtb hypoxia inh 15.
For Oc1ccc(N=Cc2c[nH]c3ccccc23)cc1 the results were SSB-PriA inh 46*.
COc1ccc(Cl)c2sc(N(CCCn3ccnc3)C(=O)c3cccc(F)c3)nc12 was read as SSB-PriA inh 25.
For CCOc1cccc(-c2c(C(=O)NN=Cc3ccoc3)nnn2-c2nonc2N)c1 the results were RN4220 kill 3, ugtP null kill 0, SSB-PriA inh -5 and Mtb hypoxia inh 12.
For Cc1ccc(S(=O)(=O)NCc2ccc3[nH]c(C)cc3c2)cc1 the results were RN4220 kill -6, ugtP null kill 3, SSB-PriA inh 43*, DUSP3 inh 16, PfHsp40 rescue 9 and Mtb hypoxia inh -4.
Screening O=C1c2ccccc2NC(c2ccc(-c3ccc(C(F)(F)F)cc3)o2)N1O (stereo unspecified) returned RN4220 kill 9, ugtP null kill -17, SSB-PriA inh -7, PfHsp40 rescue 279* and Mtb hypoxia inh 9.
`Cc1n[nH]c(=S)[nH]c1=O` gave SSB-PriA inh -5.
Screening CCCCCc1cc(=O)oc2c(C(CCN3CCCCC3)c3ccc4c(c3)OCO4)c(OC)cc(OC)c12 (stereo unspecified) returned RN4220 kill 13, ugtP null kill 18, SSB-PriA inh 42*, DUSP3 inh 22 and PfHsp40 rescue -1.
`CCn1nc(C)cc1C(=O)N1CCCC(C(=O)c2ccc(Oc3ccccc3)cc2)C1` (stereo unspecified) gave RN4220 kill 1, ugtP null kill 2, SSB-PriA inh -6, DUSP3 inh 57*, PfHsp40 rescue 1 and Mtb hypoxia inh 7.
For Cc1cc(C)c2sc(N(Cc3ccco3)C(=O)COc3ccccc3)nc2c1 the results were SSB-PriA inh -10.
Cc1noc(C(=O)NCc2ccccc2)c1Cl was read as RN4220 kill -1, ugtP null kill 15, SSB-PriA inh 104*, DUSP3 inh -6, PfHsp40 rescue 2 and Mtb hypoxia inh 10.
For CC(C)=CCc1c(O)cc(O)c2c(=O)c(O[C@@H]3O[C@@H](C)[C@H](O)[C@@H](O)[C@H]3O)c(-c3ccc(O)cc3)oc12 the results were RN4220 kill 0, ugtP null kill 7, SSB-PriA inh 22 and PfHsp40 rescue 4.
COc1ccc(C(=O)C[n+]2cc(Br)cc3ccccc32)cc1[N+](=O)[O-] was read as RN4220 kill -6, ugtP null kill -3, SSB-PriA inh 7, DUSP3 inh 7, PfHsp40 rescue 0 and Mtb hypoxia inh 15.
`O=C(Nc1cc(F)ccc1F)NC1CC(=O)N(c2ccc(Cl)cc2)C1` (stereo unspecified) gave SSB-PriA inh -4.
COc1ccc2nc(N3C(=O)/C(=C/c4ccccc4)NC3=S)sc2c1 was read as RN4220 kill 0, ugtP null kill 92*, SSB-PriA inh 6, DUSP3 inh -7, PfHsp40 rescue -1 and Mtb hypoxia inh 1.
CCc1ccccc1NC(=O)COc1ccc(OC)cc1 was read as SSB-PriA inh -9.
Screening O=C(C1COc2ccccc2O1)N1CCCCC1 (stereo unspecified) returned RN4220 kill 7, ugtP null kill 3, SSB-PriA inh -8 and PfHsp40 rescue -1.
O=C1Nc2ccccc2/C1=C/C(=O)c1cccs1 was read as RN4220 kill 98, ugtP null kill 94*, SSB-PriA inh -4, DUSP3 inh -10 and PfHsp40 rescue 7.
COc1ccccc1C=NNC(=O)CC(=O)NCc1cccnc1 was read as RN4220 kill 8, ugtP null kill 5, SSB-PriA inh -19 and Mtb hypoxia inh 2.
Screening COc1cc(NS(=O)(=O)c2ccc(C)cc2)c2ncccc2c1 returned RN4220 kill 13, ugtP null kill -17, SSB-PriA inh -6, DUSP3 inh 18, PfHsp40 rescue 542* and Mtb hypoxia inh 8.
For c1ccc(-c2nnc(CN3CCCc4ccccc43)o2)cc1 the results were RN4220 kill -2, ugtP null kill -21, SSB-PriA inh 1, DUSP3 inh 0 and PfHsp40 rescue 1.
For Cc1cc(C(=O)Nc2ccccc2-c2ccc(=O)n(C)n2)c(C)o1 the results were SSB-PriA inh -8.
Screening Cc1cccc(NC(=S)NN=Cc2ccc([N+](=O)[O-])s2)c1 returned SSB-PriA inh 39*.
For C[n+]1cccc2c(Br)ccc([O-])c21 the results were RN4220 kill 3, ugtP null kill 3, SSB-PriA inh 1, DUSP3 inh 27, PfHsp40 rescue -1 and Mtb hypoxia inh 17.
Screening Cc1csc2nc(CCNS(=O)(=O)c3ccc4c(c3)OCCO4)cn12 returned RN4220 kill -6, ugtP null kill -1, SSB-PriA inh 6, DUSP3 inh 29, PfHsp40 rescue -1 and Mtb hypoxia inh 4.
`COc1cnc(-c2ccccn2)nc1Oc1ccc(Cl)cc1` gave RN4220 kill -1, ugtP null kill 1, SSB-PriA inh 52*, DUSP3 inh 21, PfHsp40 rescue 7 and Mtb hypoxia inh 6.
`O=C1CC(O)(C(F)(F)F)Oc2c1ccc1ccccc21` (stereo unspecified) gave RN4220 kill 54, ugtP null kill 41, SSB-PriA inh -4, DUSP3 inh -6, PfHsp40 rescue 54* and Mtb hypoxia inh 3.
For CSc1ccc(CCNC(=O)c2ccc(CS(=O)Cc3ccc(Cl)cc3)o2)cc1 (stereo unspecified) the results were RN4220 kill -2, ugtP null kill 53, SSB-PriA inh -5, DUSP3 inh 23, PfHsp40 rescue 0 and Mtb hypoxia inh 5.
`COc1cccc(C(O)=C2C(=O)C(=O)N(CCN3CCOCC3)C2c2cccs2)c1` (stereo unspecified) gave SSB-PriA inh 1.
Screening CC(C)NC(=O)C(=O)NC[C@](C)(O)c1ccc(-c2ccccc2)cc1 returned SSB-PriA inh -13.
`CC(C)CCn1c(COc2ccccc2)n[nH]c1=S` gave RN4220 kill 6, ugtP null kill 2, SSB-PriA inh -12, DUSP3 inh 21, PfHsp40 rescue 1 and Mtb hypoxia inh 14.
For [O-][n+]1cccc2c(Br)cc(Br)c(O)c21 the results were RN4220 kill 20, ugtP null kill -10, SSB-PriA inh 69*, DUSP3 inh 28, PfHsp40 rescue 310* and Mtb hypoxia inh -1.
`COc1ccc(C(=O)Nc2cc(C)nn2-c2nc3c(cnn3-c3ccc(F)cc3)c(=O)[nH]2)cc1OC` gave SSB-PriA inh 53*.
Screening CC(C)COc1ccc(Cc2cnc(N)nc2N)cc1 returned RN4220 kill 16, ugtP null kill 97*, SSB-PriA inh -7, DUSP3 inh -27, PfHsp40 rescue 1 and Mtb hypoxia inh 6.
O=C(CSc1ccc(-c2ccccn2)nn1)N1CCCCC1 was read as SSB-PriA inh 15, DUSP3 inh 11 and PfHsp40 rescue 135*.
`O=C(Nc1c(C(=O)Nc2ccc(F)c(F)c2)oc2ccccc12)c1ccccc1Br` gave SSB-PriA inh -17.
O=C(CCn1cnc2ccccc2c1=O)NC1CCC(Oc2ccccn2)CC1 (stereo unspecified) was read as SSB-PriA inh -13.
Screening COc1ccc(/C=C\C(=O)c2c(O)ccc3c(C)cc(=O)oc23)cc1 returned RN4220 kill -7, ugtP null kill 87*, SSB-PriA inh -6, DUSP3 inh 16 and PfHsp40 rescue 1.
